Compounds with a hit are over-represented: about 4.8% of the library has one in this group of screens.
SMARCA2 activ: increases SMARCA2 function in MMTV reporter cells; MG213 cells, MMTV-luciferase reporter, dexamethasone, overnight; activation, % at 9.1 µM; hit rate 1% among 370,000; AID 652017; in the data active = activation above about 7.8%
ssDAF12 agonist: S. stercoralis DAF-12 activation, primary screen; HEK293 ssDAF-12/GRIP1 lit1-tk-luc reporter, luminescence; % of 3 µM dafachronic acid response; activation, % at 6.8 µM; hit rate 1% among 370,000; AID 652126;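 active = activation above the mean over all tested compounds plus 3 SD, cut at about 0.9% in these data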
DAX1 inh-1: inhibitors of DAX1 repression of SF-1 activated StAR promoter. HEK293T StAR-luciferase reporter, SF-1/DAX-1 repression relief. inhibition, % at 6.8 µM. hit rate 1.1% among 370,000. AID 652010;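 active = inhibition above the mean over all tested compounds plus 3 SD, cut at about 3.6% in these data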;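 also: higher inhibition means more luminescence from relief of DAX-1 repression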
DAX1 inh-2: inhibitors of human orphan nuclear receptor DAX1 (NR0B1); P51843; HEK293 Gal4-DAX1 luciferase reporter, luminescence; inhibition, % at 6.75 µM; hit rate 0.99% among 340,000;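 active = inhibition above the mean over all tested compounds plus 3 SD, cut at about 4.2% in these data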;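 also: inhibition shows as a rise in luminescence from relieved DAX1 repression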
Target sequence (P51843 207-470 limits assumed): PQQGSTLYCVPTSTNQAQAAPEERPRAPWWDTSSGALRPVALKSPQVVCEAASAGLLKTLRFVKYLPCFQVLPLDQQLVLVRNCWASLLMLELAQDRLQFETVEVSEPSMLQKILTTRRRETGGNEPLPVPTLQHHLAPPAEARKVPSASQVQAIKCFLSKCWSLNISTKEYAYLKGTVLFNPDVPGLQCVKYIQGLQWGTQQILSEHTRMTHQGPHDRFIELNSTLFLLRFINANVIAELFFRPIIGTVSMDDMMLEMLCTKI
hcDAF12 agonist: activators of H. contortus DAF-12 nuclear receptor. HEK293 hcDAF-12 lit1-tk-luc reporter, luminescence; 0% DMSO, 100% Δ7-dafachronic acid. AID 652067. hit rate 1.4% among 370,000. activation, % at 6.8 µM;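 active = activation above the mean of all tested compounds plus 3 SD, cut at about 5.5% in these data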
hgDAF-12 ag: activates the H. glycines DAF-12 receptor ligand-binding domain; hit rate 1.8% among 370,000; AID 687014; activation, % at 6.8 µM; HEK293 GAL4-hgDAF12 UAS-luciferase reporter, agonist luminescence; normalized to butyrate control;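 active = activation above a cutoff set at the mean of all screened compounds plus 3 SD, cut at about 10% in these data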
Each line names hits and unclear results; the compound was inactive in the other large screens.

Cc1nc(NC(=O)CCc2ccccc2)sc1C	none
COc1cc2c(cc1NC(=O)C(C)OC(=O)/C=C/c1ccc(OC(F)F)cc1)oc1ccccc12 (stereo not given)	hcDAF12 agonist 8.2
CCCc1nnc(SCC(=O)N2CCCCC2C)n1CC1CCCO1 (stereo not given)	none
CC(=O)c1ccc(NC(=O)C2Cc3ccccc3CN2C(=O)c2ccccc2)cc1 (stereo not given)	hcDAF12 agonist 6.0
COC(=O)[C@]12C[C@H](CC(=O)N3CCSCC3)C(=O)N(CCC3=CCCCC3)C1=C[C@H](C1CCCC1)O[C@@H]2C	none (no result: DAX1 inh-2)
Cc1cc(C)cc(N(CC(=O)NC2CCC(C)CC2)S(=O)(=O)c2ccc([N+](=O)[O-])cc2)c1 (stereo not given)	none (no result: DAX1 inh-2)
Cc1ccsc1/C=N/Nc1ncnc2nc[nH]c12	DAX1 inh-2 4.6
COc1ccc(C(C)=O)cc1CSc1nnc(Nc2c(C)cccc2C)s1	DAX1 inh-2 4.6
O=C(Nc1nccs1)c1ccc(COc2ccccc2)o1	hgDAF-12 ag 11.0
O=C(NC1CCCCN(Cc2cccc(Cl)c2)C1=O)c1ccc(Cl)cc1Cl (stereo not given)	none (no result: DAX1 inh-2)
C=CCCC1(CCC)C(=O)/C(=C(\O)c2ccccc2)C(=O)C(CCC)=C1OC (stereo not given)	none (no result: DAX1 inh-2)
O=C(O)Cc1sc(Nc2ccc(Cl)cc2)nc1-c1cccs1	hcDAF12 agonist 5.8 (no result: DAX1 inh-2)
C=CCNC(=S)N(C)[C@H]1C[C@H]2c3cc(-c4ccccc4C)ccc3CCN2C[C@H]1[C@H](C)O	none (no result: DAX1 inh-2)
CCCNC(=O)c1ccc(-c2nc3ccccc3s2)s1	none
Cc1ccc(CC(=O)Nc2nc3c(s2)CCCC3)cc1	none
Cc1ccc(Nc2c(-c3ccccn3)nc3cc(C)ccn23)cc1	none
O=c1[nH]c(N/N=C/c2ccc(O)cc2)nc2ccccc12	none
Cc1cccc(C(=O)N/N=C2/SCC(=O)N2Cc2ccccc2)c1	none
O=C(Nc1nnc(-c2ccccc2F)s1)c1cccnc1	DAX1 inh-2 5.1
Cc1cc(OCCN2CCOCC2)ccc1Cl	hgDAF-12 ag 12
CCOC(=O)c1c(NC(=O)CCS(=O)(=O)c2ccccc2)sc2c1CCN(C(C)C)C2	DAX1 inh-1 4.0
O=C(Nc1ccc(F)cc1)NC1CCCCCCC1	hgDAF-12 ag 12.4
Cc1cccc(C(=O)Nc2cccc(OC(=O)c3cccc(C)c3)c2)c1	hgDAF-12 ag 13
Cc1cc(C)c2nc3sc(C(=O)N4CCOCC4)c(N)c3cc2c1	DAX1 inh-1 4.1, hcDAF12 agonist 5.7
Cc1ccccc1C(=O)NC[C@@H]1CCCN2CCCC[C@H]12	DAX1 inh-2 4.5
COC(=O)Nc1ccccc1C(=O)N1CCC(O)(c2ccc(Cl)cc2)CC1	none
COc1cc(/C=N/n2cnnc2)ccc1OCc1ccc(C)cc1	hgDAF-12 ag 12
O=C(Nc1ccc(Br)cc1)O[C@@H]1CC[C@@]23CCCN2C(=O)CCC[C@H]3C1	none (no result: SMARCA2 activ, DAX1 inh-1, DAX1 inh-2)
COCC(=O)N[C@H]1C[C@@H]2O[C@H](CO)CC[C@@H]2O[C@@H]1CCc1ccc(-c2ccccc2)cc1	none (no result: DAX1 inh-2)
CC1CCC(NC(=O)Cn2ncc3ccccc32)CC1 (stereo not given)	DAX1 inh-2 6.5
O=C(COC(=O)[C@H](Cc1c[nH]c2ccccc12)NC(=O)c1ccc(Cl)cc1)Nc1ccc2c(c1)OCO2	hgDAF-12 ag 11.4
Nc1ncnc2c1ncn2[C@@H]1O[C@H](C(=O)N[C@@H](CCc2ccccc2)C(=O)O)[C@@H](O)[C@H]1O	none (no result: DAX1 inh-2)
CC(=O)c1ccc(Oc2ncnc3sccc23)cc1	hgDAF-12 ag 11.0
Cc1cccc(NC(=O)c2cccc([N+](=O)[O-])c2O)c1C	DAX1 inh-1 4.1, hgDAF-12 ag 13
CN1CCN(C(=O)c2cc(Cl)ccc2Cl)CC1	none
COc1ccc(C2C(=O)NN=C2C)cc1 (stereo not given)	DAX1 inh-2 5.3
COCc1cc(C)n(CC(=O)N/N=C/c2ccc(-c3ccc(Cl)c(C(=O)O)c3)o2)c(=O)c1C#N	ssDAF12 agonist 0.9
COc1ccc(NC(C)=O)cc1NC(C)C(=O)Nc1ccccc1F (stereo not given)	DAX1 inh-2 5.7
Nc1nc(-c2c[nH]c3ccccc23)cs1	ssDAF12 agonist 1.8
COc1ccc(N2CCCN(CC(=O)Nc3ccccc3C)CC2)cc1	none (no result: DAX1 inh-2)
Cc1cccn2c(=O)c(/C=C(\C#N)S(=O)(=O)c3ccccc3)c(Oc3ccc(Cl)cc3)nc12	none
Cc1ccc2nc(-c3ccc(NC(=S)NC(=O)C(C)C)cc3)sc2c1	none
C#Cc1cccc(OC[C@@H](O)CN2CCC(C(O)(c3ccccc3)c3ccccc3)CC2)c1	none (no result: DAX1 inh-2)
CC1CCCCC1NC(=O)C1CCN(S(=O)(=O)c2ccc3c(c2)CCC(=O)N3)CC1 (stereo not given)	DAX1 inh-2 5.1
COC(=O)Nc1nnc(/C=C/c2ccc(OC)cc2)s1	none
CCOc1ccccc1CN1CCN(CC2CC2)CC1CCO (stereo not given)	none
CCCc1cc(C(=O)Cc2nc3ccccc3s2)c(O)cc1O	ssDAF12 agonist 0.9, hcDAF12 agonist 5.7
CC1CCN(c2ccccc2NC(=O)c2ccc(Br)o2)CC1	ssDAF12 agonist 1.0
CC(=O)N1CCN(c2ccc(Oc3ncnc4sccc34)cc2)CC1	none
Cc1ccc(S(=O)(=O)Nc2nc(-c3ccccc3)cs2)cc1	none
CCOC(=O)[C@@]12CCCC3=C1N(CCC3)C(=O)[C@H]2CC(=O)NCCC(C)C	none (no result: DAX1 inh-2)
O=C1C2C3C=CC(C3=C3CCCCC3)C2C(=O)N1c1ccccc1 (stereo not given)	none
COc1ccc(NC(=O)CN2CCN(c3ccccc3)CC2)cc1	hgDAF-12 ag 12.3
Clc1ccc(Cl)c(-c2nn3c(COc4ccccc4)nnc3s2)c1	ssDAF12 agonist 1.4
Cc1ccc(NC(=O)C(=O)c2ccc(C)cc2)cc1	hgDAF-12 ag 12
O=C(C1CCN(c2ncnc3c2sc2cccc(F)c23)CC1)N1CCCCC1	none (no result: DAX1 inh-2)
CN(CC(=O)N1CCN(c2ccccn2)CC1)S(=O)(=O)c1ccccc1	none
CN(C)S(=O)(=O)c1ccc(C(=O)Nc2nc3ccccc3[nH]2)cc1	DAX1 inh-2 6.7
COCc1cc(C)nc(SCc2ccc([N+](=O)[O-])cc2)c1C#N	DAX1 inh-2 4.6
CCn1c(Cc2cccs2)nnc1SCC(=O)Nc1ccc(Cl)cc1C	none (no result: DAX1 inh-2)
Cc1ccc(-c2nnc(CCC(=O)N(C)Cc3nccs3)o2)s1	ssDAF12 agonist 1.9
COC(=O)C1=C(C)N(Cc2ccc(C(F)(F)F)cc2)C(=NCc2ccccc2C(F)(F)F)NC1c1ccccc1C(F)(F)F (stereo not given)	none (no result: DAX1 inh-2)
CCCCCCCCN1CN2Cc3cc(OC)ccc3C2CS1(=O)=O (stereo not given)	none (no result: DAX1 inh-2)
C(=NOCCc1ccccc1)c1ccncc1	ssDAF12 agonist 1.3
